{
  "source": "PubChem BioAssay (NCATS)",
  "note": "Inconclusive results are not listed. Entries that show only a call come without a potency. The source made the active and inactive calls. Calls come from the whole dose curve; as a rule, active = well fitted inhibition curve with a large enough effect; inconclusive = small, poorly fitted or top-dose-only effect; inactive = no such curve, though single readings can be large or run the other way. Square brackets hold non-standard residues; d marks the D form. Peptide text beside a SMILES is read from it.",
  "data": [
    {"biological_target": "Retinaldehyde dehydrogenase 3 (Homo sapiens) (UniProt P47895)", "experiment": "qHTS for Inhibitors of the Aldehyde Dehydrogenase Family (ALDH1A3) Primary screen (AID 2061315)", "details": "ALDH inhibition qHTS; series mostly up to 56 µM", "values": [
      {"smiles": "CC1=C(C)C(=O)OC(C(C)C2C(O)CC3C4C5OC5C5(O)CC(OC6OC(CO)C(OC7OC(C)C(O)C(O)C7O)C(O)C6O)CC(O)C5(C)C4CCC32C)C1", "note": "(centres undefined)", "Potency": "inactive"},
      {"smiles": "CC1C(=O)CC2C3C(O)CC(C(=O)O)C12CC3(C)C", "note": "(centres undefined)", "Potency": "inactive"},
      {"smiles": "C=C1C(OC2OCC(O)C(O)C2O)CC2C(C)(C)C(O)CCC2(C)C1CC/C(C)=C\\CO", "note": "(centres undefined)", "Potency": "inactive"},
      {"smiles": "O=C(OCC12OC1C=CC(OC(=O)c1ccccc1)C2O)c1ccccc1", "note": "(centres undefined)", "Potency": "inactive"},
      {"smiles": "C[C@@H]1CCC/C=C/[C@H]2CC(=O)C[C@@H]2[C@@H](O)/C=C/C(=O)O1", "Potency": "inactive"},
      {"smiles": "CC(=O)N[C@H](Cc1ccc(O)cc1)C(=O)N[C@H](CCCN=C(N)N)C(=O)N[C@H](Cc1ccccc1)C(N)=O", "note": "(Ac-[dY]-[dR]-[dF]-NH2)", "Potency": "inactive"},
      {"smiles": "O=C1OCC(c2ccccc2)=C1Cc1ccccc1", "Potency": "inactive"},
      {"smiles": "C=C1C(=O)O[C@H]2[C@H]1[C@@H](OC(=O)/C(C)=C\\C)C[C@]1(C)O[C@@H]1[C@H]1O[C@H]1C(=C)[C@H]2O", "Potency": "inactive"},
      {"smiles": "COc1cn(-c2ccc(-n3cccn3)cc2F)nc(-c2ccnn2-c2ccccc2)c1=O", "Potency": "inactive"},
      {"smiles": "COC(=O)C1=COC(O[C@@H]2O[C@H](CO)[C@@H](O)[C@H](O)[C@H]2O)[C@H]2[C@@H]1[C@H](OC(=O)CCc1ccc(O)cc1)C[C@]2(C)O", "note": "(some centres undefined)", "Potency": "inactive"},
      {"smiles": "CC1CCC2(NC1)OC1CC3C4CC=C5CC(O[C@@H]6O[C@H](CO)[C@@H](O[C@@H]7O[C@@H](C)[C@H](O)[C@@H](O)[C@H]7O)[C@H](O)[C@H]6O[C@@H]6O[C@@H](C)[C@H](O)[C@@H](O)[C@H]6O)CCC5(C)C4CCC3(C)C1C2C", "note": "(some centres undefined)", "Potency": "inactive"},
      {"smiles": "CC1(C)CCCC2(C)C3=C(C(=O)OC3O)C(O)CC12", "note": "(centres undefined)", "Potency": "inactive"},
      {"smiles": "c1ccc(-c2cnn3cc(-c4ccc(OCCN5CCOCC5)cc4)cnc23)cc1", "Potency": "inactive"},
      {"smiles": "CC(=O)O[C@@]1(C)C[C@@H](O)[C@]2(O)C=CO[C@@H](O[C@@H]3O[C@H](CO)[C@@H](O)[C@H](O)[C@H]3O)[C@@H]21", "Potency": "inactive"},
      {"smiles": "CC(=O)N[C@H]1[C@H](O[C@H]2CC[C@@]3(C)C(CC[C@]4(C)C3CC=C3C5CC(C)(C)CC[C@]5(C(=O)O)[C@H](O)C[C@]34C)C2(C)C)O[C@H](CO[C@@H]2OC[C@H](O)[C@H](O)[C@H]2O[C@@H]2OC[C@@H](O)[C@H](O)[C@H]2O)[C@@H](O)[C@@H]1O", "note": "(some centres undefined)", "Potency": "inactive"},
      {"smiles": "COc1cccc(Cn2ncc3c4sc(S(C)=O)cc4n(C)c3c2=O)c1", "note": "(centres undefined)", "Potency": "inactive"},
      {"smiles": "C=C1CCC2C(C)(C(=O)O)CCCC2(C)C1CCC(C)CC(=O)O", "note": "(centres undefined)", "Potency": "inactive"},
      {"smiles": "C=C(CCO)C(=O)OCC1OCC(OC(=O)C(=C)CCO[C@@H]2O[C@H](CO)[C@@H](O)[C@H](O)[C@H]2O)C(O)C1O", "note": "(some centres undefined)", "Potency": "inactive"},
      {"smiles": "CC1C=CC2CCCCC2C1CCC1CC(O)CC(=O)O1", "note": "(centres undefined)", "Potency": "inactive"},
      {"smiles": "C=CC/C=C\\C/C=C\\CCCCCCCc1cccc(O)c1C(=O)O", "Potency": "inactive"},
      {"smiles": "C/C=C(\\C)C(=O)O[C@H]1C=CC(=O)O[C@H]1/C=C/[C@@H](O)[C@H](C)O", "Potency": "inactive"},
      {"smiles": "C/C(=C\\C(=O)C[C@@]12C(=O)O[C@]3(C)CC[C@H]1C[C@H]23)C(N)=O", "Potency": "inactive"},
      {"smiles": "C[C@H]1[C@H](C)CC[C@]2(C(=O)O)CC[C@]3(C(=O)O)C(=CCC4[C@@]5(C)CC[C@H](O[C@@H]6O[C@H](C)[C@@H](O)[C@H](O)[C@H]6O)C(C)(C)C5CC[C@]43C)[C@H]12", "note": "(some centres undefined)", "Potency": "inactive"},
      {"smiles": "CC1(CO)CC(O)C2(C)CCC3(C)C(=CCC4C5(C=O)CCC(OC6OC(C(=O)O)C(O)C(O)C6OC6OC(C(=O)O)C(O)C(O)C6O)C(C)(C)C5CCC43C)C2C1", "note": "(centres undefined)", "Potency": "inactive"},
      {"smiles": "CCCCS(=O)(=O)N[C@@H](Cc1ccc(OCCCCC2CCNCC2)cc1)C(=O)O", "Potency": "inactive"},
      {"smiles": "CC(=O)NC[C@H]1CN(c2ccc(N3CCN(C(=O)CO)CC3)c(F)c2)C(=O)O1", "Potency": "inactive"},
      {"smiles": "C[C@@H](Cc1cc2c(c(C(N)=O)c1)N(CCCO)CC2)NCCOc1ccccc1OCC(F)(F)F", "Potency": "inactive"},
      {"smiles": "O=c1cc(N2CCN(c3cccc(C(F)(F)F)c3)CC2)[nH]c(=O)n1C1CCCCC1", "Potency": "inactive"},
      {"smiles": "N[C@H]1C[C@H]1c1ccc(-c2cccc(O)c2)cc1", "Potency": "inactive"},
      {"smiles": "COC(=O)[C@H](O)[C@H]1C(C)(C)[C@H](OC(=O)C(C)C)[C@@]2(O)C(=O)[C@]1(C)C1CC[C@]3(C)C(CC(=O)O[C@H]3c3ccoc3)[C@]13O[C@@H]32", "note": "(some centres undefined)", "Potency": "inactive"},
      {"smiles": "C[C@@H]1O[C@@H](O[C@H]2[C@H](O)[C@@H](O)[C@H](O[C@H]3[C@H](O[C@H]4CC[C@@]5(C)C(=CC[C@@H]6C5CC[C@]5(C)[C@@H]7[C@H](C[C@@H]65)O[C@]5(CC[C@@](C)(CO[C@@H]6O[C@H](CO)[C@@H](O)[C@H](O)[C@H]6O)O5)[C@H]7C)C4)O[C@H](CO)[C@@H](O)[C@@H]3O)O[C@@H]2CO)[C@H](O)[C@H](O)[C@H]1O", "note": "(some centres undefined)", "Potency": "inactive"},
      {"smiles": "COc1cc(C)c(C(=O)NC2C(C)OC(OC3CCC(C)C4C3C=C(C)C3/C(C)=C\\CC/C(C)=C/C5(C)C=C(C(=O)O)C(C)CC56OC(=O)/C(=C(\\O)C34C)C6=O)C(O)C2(C)O)c(O)c1", "note": "(centres undefined)", "Potency": "inactive"},
      {"smiles": "O=C(Nc1cccc([N+](=O)[O-])c1)c1cccc(S(=O)(=O)N2CCCCCC2)c1", "Potency": "inactive"},
      {"smiles": "CCC(C)/C=C(C)/C=C/C1=CC2=C(Cl)C(=O)C(C)(OC(C)=O)C(=O)C2=CN1CCCC(=O)O", "note": "(centres undefined)", "Potency": "inactive"},
      {"smiles": "C=C1CCC2[C@](C)(CCC[C@@]2(C)C=O)[C@H]1CC/C(C)=C/CO", "note": "(some centres undefined)", "Potency": "inactive"},
      {"smiles": "C[C@]1(CO)CCC[C@]2(C)C3=C(CCC12)COC3", "note": "(some centres undefined)", "Potency": "inactive"},
      {"smiles": "COc1cc(C2c3cc(O)c(OC)cc3CC(CO)C2CO)ccc1O", "note": "(centres undefined)", "Potency": "inactive"},
      {"smiles": "CC1(C)C(=O)N2c3ccccc3C(O)(CC(C(=O)O)n3cnc4ccccc4c3=O)C2N1O", "note": "(centres undefined)", "Potency": "inactive"},
      {"smiles": "O=C1COC2(CCN(S(=O)(=O)c3ccc(-c4ccc5cccnc5c4)cc3)CC2)CN1C1CC1", "Potency": "inactive"}
    ]}
  ]
}
